Only some compounds are listed: those with a hit (about 3.2% of all), similar ones and a draw of the others.
Sm TGR inh: S. mansoni TGR enzyme inhibition; purified TGR, DTNB reduction, TNB absorbance 405 nm; hit rate 3% among 360,000; Potency, µM (top dose mostly 114 µM), most hits filed as inhibitors; note: nearly all actives have a fitted effect of over 60% in size
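Kinetic colorimetric format: TGR-catalysed, NADPH-driven DTNB reduction monitored via TNB absorbance. Enzyme dispensed at 20 nM; compound exposure 15 min at room temperature before reaction start.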
RE007 growth inh: less growth of the S. pombe RE007 Vpr strain | Potency, µM (top dose mostly 92.2 µM), usual class: inhibitors | S. pombe RE007 Vpr strain, BacTiter-Glo ATP luminescence, 24 h | hit rate 0.21% among 360,000; active = well fitted falling curve with a large enough effect; inconclusive = small, poorly fitted or top-dose-only effect; inactive = no such curve, though single readings can be large or run the other way; note: nearly all actives have a fitted effect of over 50% in size
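Fission yeast RE007 carrying one integrated HIV-1 vpr copy, seeded at OD 0.01 in PMG+AL medium with 23 nL pinned compound. Grown 24 h at 30 degrees; viability read by BacTiter-Glo luminescence after 5 min.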
AmpC detergent: AmpC beta-lactamase inhibition with detergent present; Potency, µM (doses to about 114 µM), actives largely listed as inhibitors; P00811; AID 485294; hit rate 0.041% among 370,000; AmpC hydrolysis of nitrocefin, absorbance 480 nm, 0.01% Triton; note: nearly all actives have a fitted effect of over 25% in size
Target sequence (P00811 whole entry, looked up): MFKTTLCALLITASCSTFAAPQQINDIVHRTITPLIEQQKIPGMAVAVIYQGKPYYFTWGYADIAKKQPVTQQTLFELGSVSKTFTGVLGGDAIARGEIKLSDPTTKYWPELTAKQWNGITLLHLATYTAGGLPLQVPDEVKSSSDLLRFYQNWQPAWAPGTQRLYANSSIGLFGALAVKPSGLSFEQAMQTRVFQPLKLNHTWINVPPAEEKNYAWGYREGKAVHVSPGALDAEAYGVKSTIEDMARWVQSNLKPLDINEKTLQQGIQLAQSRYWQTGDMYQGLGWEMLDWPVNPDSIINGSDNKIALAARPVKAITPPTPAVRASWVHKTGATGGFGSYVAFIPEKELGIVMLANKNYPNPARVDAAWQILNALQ
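20 mM phosphate pH 7.0 + 0.01% (detergent screen) or 0.0001% Triton X-100; 5.3 nM AmpC reagent; cpd preinc 15 min RT; nitrocefin (800 uM stock) to start; A480 q20 s × 4 min; Activity was normalised to no-enzyme and no-compound control wells.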
AMA1-RON2 inh: disrupts binding of P. falciparum AMA1 to RON2. Potency, µM (series often up to 58.2 µM), most hits filed as inhibitors. AlphaScreen AMA1-biotinylated RON2 peptide binding. hit rate 0.2% among 360,000; note: nearly all actives have a fitted effect of over 45% in size
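AMA1 (3D7) with his tag at 25 nM final met compounds first, then biotinylated RON2 peptide at 25 nM; detection used donor plus acceptor beads, 10 µg/mL apiece, read by AlphaScreen after 30 min at room temperature.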
AmpC no deterg: inhibitors of E. coli AmpC beta-lactamase without detergent; AID 485341; AmpC nitrocefin hydrolysis, absorbance 480 nm, 0.0001% Triton; Potency, µM (top dose mostly 57.1 µM), usual class: inhibitors; hit rate 0.52% among 330,000; note: nearly all actives have a fitted effect of over 20% in size
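AmpC (5.3 nM in the dispensed reagent) in 20 mM phosphate pH 7.0 with 0.01% (detergent screen) or 0.0001% Triton X-100 was preincubated with compounds for 15 min at room temperature. Nitrocefin was then added from an 800 uM solution, and hydrolysis was followed at 480 nm.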
A number is an active result; - = inactive; ? = inconclusive; . = not tested or not shown. Unless noted, calls come from the whole dose curve; as a rule, active = well fitted curve in the direction sought with a large enough effect; inconclusive = small, poorly fitted or top-dose-only effect, or another doubt; inactive = no such curve, though single readings can be large; an effect the other way counts as inactive or inconclusive.

SMILES | Sm TGR inh | RE007 growth inh | AmpC detergent | AMA1-RON2 inh | AmpC no deterg
CCOc1cccc(CNc2ccc(O)cc2)c1OCc1ccc(Cl)cc1Cl | ? | ? | - | - | -
CCOC(=O)N1CCC2(O)CCCCC2C1c1ccc(F)cc1 (stereo not given) | - | - | - | - | -
Cc1ccc(NC(=S)NCc2cccnc2)cc1 | ? | - | - | - | -
O=C(NCc1ccco1)c1cc2ccc(O)cc2oc1=O | ? | 35µM | - | - | -
CN1CCc2c(C#N)c(N3CCCCC3)nc(N3CCOCC3)c2C1 | . | - | . | - | .
CSCCC(NS(=O)(=O)c1ccc2ccccc2c1)C(=O)OCC(=O)c1ccc(C(C)C)cc1 (stereo not given) | - | - | - | - | 7.9µM
Cc1csc(NC(=O)CCS(=O)(=O)c2ccc(Br)cc2)n1 | 3.5µM | - | - | - | -
Cc1nnc(NC(=O)CSc2ccc(-c3ccco3)nn2)s1 | 14µM | - | - | - | -
Clc1ccc(/C=C/c2nc3ccccc3[nH]2)cc1 | 25µM | ? | ? | - | -
Cc1ccc(C(=O)c2cn(Cc3cccc(F)c3)c3nc(C)ccc3c2=O)cc1 | - | . | - | . | .
Cc1ccc(CCC(=O)Nc2nccs2)o1 | 45µM | - | - | - | -
CC(=O)N1c2ccc(S(=O)(=O)NCCC(=O)Nc3ccc(C)cc3Br)cc2CC1C (stereo not given) | - | . | - | . | .
O=C(NCc1cccnc1)c1ccccc1NS(=O)(=O)c1ccc(F)cc1F | 40µM | - | - | - | -
O=C(Nc1cccnc1)c1ccc(-c2ccc(Cl)cc2)o1 | 31.6µM | - | - | - | -
Cc1ccc(-c2cc3nc(C)cc(C)n3n2)cc1 | . | - | - | - | -
COc1ccccc1C(=O)COC(=O)CCNS(=O)(=O)c1ccc(C)c(C)c1 | - | - | - | - | -
CCN(CC)c1ccc(S(=O)(=O)N2CCOCC2)cc1NC(=O)C1CC1 | - | - | - | - | -
C=CCc1ccccc1OCC(O)CN1CCN(C(=O)OCC)CC1 (stereo not given) | 39.8µM | - | - | - | -
Cc1ccc(C)c(N2CCN(S(=O)(=O)c3ccc(-c4cnc(C5CC5)o4)cc3)CC2)c1 | - | . | - | . | .
CC(=O)Nc1nonc1-c1nnc(SCC(=O)Nc2cccc(C)c2C)n1-c1ccccc1 | - | . | - | . | .
O=C(NCc1ccco1)c1ccccc1-c1nc(-c2ccc(F)cc2)no1 | ? | - | - | - | -
C#CCOCCOCCOCCNc1nc(N2CCN(C(=O)[C@H](CCC(=O)O)n3cc(C(N)Cc4ccc(O)cc4)nn3)CC2)nc(N2CCN(C(=O)[C@H](CCC(=O)O)n3cc(C(N)CC(C)C)nn3)CC2)n1 (stereo not given in full) | 35µM | - | - | - | -
COc1cccc(-c2n[nH]c(=S)n2Cc2ccco2)c1 | 35µM | - | - | - | -
Cc1cc(C)c(Cn2c(=O)n(CCC(=O)NCc3ccc4c(c3)OCO4)c(=O)c3ccccc32)c(C)c1 | - | . | - | . | .
COCCCNC(=O)CCn1c(=O)c2ccccc2n(CC(=O)Nc2c(C)cc(C)cc2C)c1=O | - | . | - | . | .
SMILES | Sm TGR inh | RE007 growth inh | AmpC detergent | AMA1-RON2 inh | AmpC no deterg
CC1(C)Cc2noc(N)c2C(C)(C)N1O | 2.8µM | - | - | - | -
COc1c(C)cccc1C(=O)Nc1ccc(-c2nc3ccccc3s2)c(Cl)c1 | - | . | - | . | .
COC(=O)c1ccc(C(C(=O)NC2CCCCC2)N(Cc2ccc(F)cc2)C(=O)Cc2cccs2)cc1 (stereo not given) | - | . | - | - | -
Clc1cccc(Cl)c1/C=C/c1nc2ccccc2[nH]1 | - | ? | - | - | -
CCOc1ccccc1NC(=O)c1ccc([N+](=O)[O-])cc1 | - | . | - | . | -
COc1ccc(S(=O)(=O)N2CCOCC2)cc1NC(=O)CCc1nc2ccccc2c(=O)[nH]1 | - | - | - | - | -
Cc1ccc(NC2=NCC(=O)N2C2CCCC2)c(C)c1 | 22µM | - | - | - | -
O=C(CSc1nc(O)cc(=O)n1-c1ccccc1)NCc1ccccc1 | - | - | - | - | -
COc1ccc(OC)c(NC(=O)Cn2nc3c(cc2=O)CCCC3)c1 | - | . | - | . | .
CC[C@H](C)[C@@H](NC(=O)O[C@@H]1C(=O)c2cc(Br)ccc2O[C@H]1c1ccc2c(c1)OCO2)C(=O)OC | - | . | - | . | 35µM
CN(C)c1ccc(/C=N/NC(=O)C2COc3ccccc3O2)o1 (stereo not given) | 16µM | - | ? | - | -
CCOc1cc(CN2CCOCC2)cc(C(C)=O)c1 | 45µM | - | - | - | -
Nc1nc(-c2cccc(Br)c2)cs1 | - | 14.1µM | - | - | -
O=[N+]([O-])c1cc([As](=O)(O)c2ccc(O)c([N+](=O)[O-])c2)ccc1O | 14.1µM | - | - | - | -
NC(=O)C1CCN(CC(=O)c2c[nH]c3ccc(F)cc23)CC1 | - | - | - | - | 0.14µM
Cc1ccc(NC(=O)Nc2nnc(N3CCCC3)s2)cc1C | - | . | - | . | .
O=C(/C=C/c1ccc(Cl)cc1Cl)c1nc2ccccc2[nH]1 | - | 7.9µM | - | - | -
CC(=O)NC(CCS(C)(=O)=O)C(=O)Nc1cccc2ccccc12 (stereo not given) | - | - | ? | - | 4.5µM
CCCn1c(N)c(N(CCOC)C(=O)c2cc(-c3ccco3)nc3ccccc23)c(=O)[nH]c1=O | 17.8µM | - | - | ? | -
CCOC(=O)c1c(NC(=O)c2ccc(OCC)c(Br)c2)sc2c1CCCC2 | - | . | - | . | .
CCOc1ccc(-n2c(N)c(C(=O)NCc3ccco3)c3nc4ccccc4nc32)cc1 | 50µM | - | - | - | -
CCOc1ccc(NC(=O)N2CCOc3ccccc32)cc1 | - | . | - | . | .
Cc1ccc(S(=O)(=O)C(CNC(=O)COc2ccccc2)c2ccco2)cc1 (stereo not given) | ? | . | - | . | .
COc1ccc(N2CCN(c3csc4ccccc4c3=O)CC2)cc1 | - | . | - | . | .
Oc1cccc(C(Nc2nccs2)c2ccc3cccnc3c2O)c1 (stereo not given) | 17.8µM | - | - | - | -
COc1ccc(C(=O)c2oc3ccccc3c2NC(=O)COc2c(C)cc(C)cc2C)cc1 | - | . | - | . | .
COc1ccc2cc(C(=O)NCc3ccco3)c(=O)oc2c1 | - | - | - | - | -
CC1(C)CC(=O)C(CS(=O)(=O)c2ccccc2)=C(Cl)C1 | 7.1µM | - | - | - | -
CN1CCN(Cc2c(O)ccc3cc(-c4ccccc4)c(=O)oc23)CC1 | - | . | - | . | .
Cn1nc(-c2ccc(N3CCOCC3)c(NS(=O)(=O)c3ccc(Cl)cc3)c2)c2ccccc2c1=O | - | - | - | - | -

Assay outcomes from PubChem.
